This is a sample that favours compounds with a hit; in the whole collection about 1.1% have one here.
VLA-4 inh – inhibition in a human VLA-4 binding assay; AID 2557; inhibition, % (about 7 µM as worked out from the volumes in the protocol); P13612; VLA-4 expressing cells, ligand binding flow cytometry; 0.2% of 330,000 active; in the data active = inhibition above about 50%
Target sequence (P13612 whole entry, looked up): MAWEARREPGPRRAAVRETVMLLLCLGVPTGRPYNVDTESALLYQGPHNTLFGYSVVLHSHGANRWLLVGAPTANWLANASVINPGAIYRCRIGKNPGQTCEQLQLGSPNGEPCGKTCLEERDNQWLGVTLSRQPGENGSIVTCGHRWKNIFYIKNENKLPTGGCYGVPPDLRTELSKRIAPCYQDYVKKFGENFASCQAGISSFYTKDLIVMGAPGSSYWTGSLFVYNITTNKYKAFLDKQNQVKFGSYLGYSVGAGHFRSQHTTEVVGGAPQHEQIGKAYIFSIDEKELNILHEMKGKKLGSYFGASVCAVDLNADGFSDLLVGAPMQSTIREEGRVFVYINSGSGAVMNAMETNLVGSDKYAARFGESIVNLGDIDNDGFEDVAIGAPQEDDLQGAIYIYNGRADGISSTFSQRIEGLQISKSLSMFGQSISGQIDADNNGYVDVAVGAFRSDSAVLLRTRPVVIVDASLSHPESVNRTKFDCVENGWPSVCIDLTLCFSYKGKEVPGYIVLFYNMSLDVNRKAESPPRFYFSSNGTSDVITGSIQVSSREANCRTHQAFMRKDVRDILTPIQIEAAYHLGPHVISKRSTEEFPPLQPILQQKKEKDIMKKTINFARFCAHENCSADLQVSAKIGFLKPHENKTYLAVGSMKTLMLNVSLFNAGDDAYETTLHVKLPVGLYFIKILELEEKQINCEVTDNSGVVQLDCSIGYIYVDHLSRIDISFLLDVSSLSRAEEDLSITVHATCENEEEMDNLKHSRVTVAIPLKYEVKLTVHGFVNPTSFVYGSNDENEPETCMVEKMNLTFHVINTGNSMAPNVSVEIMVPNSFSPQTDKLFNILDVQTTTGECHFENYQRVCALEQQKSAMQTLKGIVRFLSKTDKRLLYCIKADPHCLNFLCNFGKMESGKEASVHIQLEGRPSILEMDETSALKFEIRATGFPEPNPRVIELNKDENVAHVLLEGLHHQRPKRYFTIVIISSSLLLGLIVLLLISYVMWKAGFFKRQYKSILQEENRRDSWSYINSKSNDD
CIT2 TOR yeast – modulators of TOR pathway CIT2-GFP in S. cerevisiae | S. cerevisiae CIT2-GFP strain, flow cytometry, 3 h; 100 means same as DMSO wells | GFP response vs DMSO, % at 10 µM | 0.065% of 320,000 active;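 active = GFP response relative to DMSO above a set limit, near the screen mean plus 3 SD, cut at about 150% in these data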;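 note: ratio of well median GFP fluorescence to mean of DMSO wells on the plate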
AGP1 TOR yeast – alters AGP1-GFP fluorescence in TOR pathway yeast screen | S. cerevisiae AGP1-GFP multiplex flow cytometry, 3 h; GFP as percent of DMSO wells | GFP response vs DMSO, % at 10 µM | 0.02% of 320,000 active | AID 2066;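 active = GFP response relative to DMSO above a set limit, near screen average plus 3 SD, cut at about 150% in these data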;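 note: median GFP channel fluorescence of the gated AGP1 strain per well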
MEP2 TOR yeast – alters MEP2-GFP fluorescence in TOR pathway yeast screen | S. cerevisiae MEP2-GFP strain, flow cytometry GFP, 3 h; 100% = DMSO control level | 0.51% of 330,000 active | GFP response vs DMSO, % at 10 µM | AID 2016;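 active = GFP response versus DMSO above a set limit, roughly screen mean plus 3 SD, cut at about 180% in these data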;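 note: median GFP fluorescence of the barcode-gated MEP2-GFP cells per well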
RPL19A-GFP yeast – modulators of TOR pathway RPL19A-GFP in S. cerevisiae; S. cerevisiae RPL19A-GFP strain, flow cytometry, 3 h; active compounds read low; percent response vs DMSO, % at 10 µM; 0.3% of 330,000 active;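 active = percent response vs DMSO below 50%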;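 note: median channel GFP fluorescence of the barcoded RPL19A-GFP strain; ratio of sample median GFP to plate DMSO average so 100% = DMSO; lower means less RPL19A-GFP as with rapamycin TOR inhibition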
LAP4-GFP MLPCN – alters LAP4-GFP fluorescence in TOR pathway yeast screen; S. cerevisiae LAP4-GFP multiplex, flow cytometry GFP, 3 h; median GFP as percent of DMSO wells; 0.34% of 320,000 active; GFP response vs DMSO, % at 10 µM;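 active = GFP response vs DMSO above a set limit, about the screen mean plus 3 SD, cut at about 150% in these data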
VLA-4 allo CP – confirmation of allosteric modulators of human VLA-4 integrin; U937 cells, HUTS-21 LIBS mAb binding, flow cytometry; LDV ligand present at threefold Kd; shares compounds with VLA-4 inh; 2% of 1,300 active; inhibition, % at 6.7 µM; in the data active = inhibition above about 40%;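 note: 0% = ligand without compound and 100% = no ligand background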
Active calls of the source: *; ? = inconclusive; . = no result shown.

SMILES	VLA-4 inh	CIT2 TOR yeast	AGP1 TOR yeast	MEP2 TOR yeast	RPL19A-GFP yeast	LAP4-GFP MLPCN	VLA-4 allo CP
COCCN(C(=O)CNC(=O)c1ccco1)C(C(=O)NC1CCCC1)c1ccc(F)cc1 (centres undefined)	2.5	97.4	97.2	107.9	105.4	94.3	.
Cc1cc(SCC(=O)Nc2ccc3[nH]c(=O)[nH]c3c2)nc2ccccc12	0.0	94.2	96.5	101.4	97.6	90.8	.
Cc1ccc(NC(=O)C2CCN(C(=O)c3ccccc3C)CC2)nc1	1.9	102.5	107.4	94.1	98.8	110.2	7.7
O=C(COC(=O)c1ccc(O)cc1)Nc1ccccc1	-15.8	95.4	99.5	97.6	99.7	101.7	1.8
Cc1ccc(C(=O)OCC(=O)Nc2cccc(Cl)c2C)c(O)c1	0.5	105.7	108.3	100.0	98.2	99.7	-4.8
O=C(Cc1ccccc1)Nc1cccc(N2C(=O)C=CC2=O)c1	60.2*	92.9	98.8	97.1	103.0	110.8	36.2
COc1cc(NS(=O)(=O)c2ccc(N)cc2)ncn1	62.7*	86.6	88.6	93.0	97.5	110.7	-4.2
CCOC(=O)CNS(=O)(=O)c1cc(-c2nnc(Nc3ccc4c(c3)OCO4)c3ccccc23)ccc1C	61.0*	100.7	102.9	103.9	104.4	97.8	22.5
Cc1nn(-c2cc(N3CCOCC3)ccc2N)c(=O)c2ccccc12	63.8*	92.3	98.4	100.8	98.4	97.6	1.2
COc1ccc(C(=O)Nc2ccc(C(=O)N3CCC(C)CC3)cc2)cc1OC	42.8	102.5	104.1	108.2	107.7	100.3	.
CCN(CC(=O)NCc1cccs1)C(=O)c1ccc(-c2cccc(C(F)(F)F)c2)o1	53.3*	99.8	111.4	100.0	100.4	111.2	4.0
COc1ccc(N2C(=O)N3[C@@H]4c5ccccc5OC[C@@H]4[C@@H](c4ccccc4)[C@@]3(C)C2=O)cc1	11.2	87.6	98.6	94.6	92.5	94.8	.
CCNc1nc2nc3ccc(C)cn3c(=O)c2cc1C(=O)NCC1CCCO1 (centres undefined)	-11.1	?	?	?	?	?	.
O=C(Nc1cccc(Cl)c1)Nc1cccc(C(=O)O)c1	-0.1	87.9	96.6	90.8	93.5	100.4	5.1
O=C(Nc1cccc(Cl)c1)Nc1ccccc1C(=O)O	7.5	88.5	98.4	98.8	97.0	103.7	-6.2
CN(C)S(=O)(=O)c1cccc(C(=O)Nc2n[nH]c(C(F)(F)F)n2)c1	5.5	103.4	103.0	108.2	104.2	94.8	.
CC(C)c1ccccc1-n1c(SCC(=O)N2CCc3ccccc3C2)nc2ccccc2c1=O	54.8*	89.5	93.5	97.0	98.6	93.7	8.4
CCN(C[C@H]1N[C@@](Cc2ccccc2)(C(=O)OC)[C@H]2C(=O)N(Cc3ccccc3)C(=O)[C@@H]12)S(=O)(=O)c1ccc(OC(F)(F)F)cc1	-9.4	83.2	83.8	92.7	89.8	84.9	-1.4
Cc1ccc(SCC(=O)OCC(=O)NC2CCCCCCC2)cc1	54.6*	104.5	107.7	98.7	99.5	101.8	-0.1
COC(=O)c1ccccc1NC(=O)C1CCN(C(=O)c2cc(OC)c(OC)c(OC)c2)CC1	8.1	103.5	98.3	109.1	103.5	104.5	7.2
CC(C)C[C@H](NC(=O)N1CCn2c1nc1ccccc12)C(=O)N[C@@H](C(=O)O)c1ccccc1	-9.6	97.5	102.4	107.3	100.0	102.2	.
COC(=O)c1cccnc1-n1c(=O)c2cccnc2n(Cc2cccc([N+](=O)[O-])c2)c1=O	67.0*	104.9	102.7	105.7	103.3	108.5	-2.2
CC(=O)c1ccc(N2CCN(C(=O)c3ccc(Cl)c(NC4=NC5CS(=O)(=O)CC5S4)c3)CC2)cc1 (centres undefined)	0.2	110.4	104.0	113.1	99.4	103.6	.
COc1cccc(N2CCN(C(=O)c3ccc(Cl)c(NC4=NC5CS(=O)(=O)CC5S4)c3)CC2)c1 (centres undefined)	-0.5	104.2	105.7	105.5	105.5	106.4	0.0
COc1cccc(OC)c1C(=O)Nc1c(C)n(C)n(-c2ccccc2)c1=O	0.0	81.2	83.0	94.2	115.9	77.7	6.5
SMILES	VLA-4 inh	CIT2 TOR yeast	AGP1 TOR yeast	MEP2 TOR yeast	RPL19A-GFP yeast	LAP4-GFP MLPCN	VLA-4 allo CP
CN1C(=O)C(C)(C)c2cc(S(=O)(=O)NCc3ccc(Cl)cc3)ccc21	0.3	101.1	107.1	94.2	97.8	98.3	-0.1
Cc1noc(C)c1COc1ccc(C(=O)NCc2cccs2)cc1	12.2	106.8	99.8	108.4	99.9	97.5	.
COCCCNC(=O)CCN1N=C(c2ccccc2)CCC1=O	1.3	103.8	107.8	102.3	106.0	96.7	.
O=C(NCCN1CCOCC1)C1CCCN(S(=O)(=O)c2ccc(F)cc2)C1 (centres undefined)	-6.8	107.9	98.5	98.8	104.0	73.4	.
O=C(O)CCC(=O)Nc1ccc(S(=O)(=O)Nc2nccs2)cc1	56.5*	99.4	92.4	96.7	94.0	93.4	-3.0
Cc1ccc(NC(=O)Nc2c(C)n(C)n(-c3ccccc3)c2=O)cc1	13.1	115.0	98.0	119.5	108.8	98.4	.
Cc1ccc(C(=O)CC2(O)C(=O)Nc3ccccc32)s1 (centres undefined)	57.9*	91.1	100.6	106.6	97.2	99.4	6.1
Cc1ccc(-c2nn3c(C)nnc3c3ccccc23)cc1S(=O)(=O)N1CCN(CCO)CC1	25.2	101.1	103.4	104.8	97.6	103.0	-2.9
COc1ccc(C(=O)NCC(=O)N/N=C/c2ccc(C)o2)cc1OC	-11.8	88.5	83.0	88.4	98.3	81.8	.
COc1cnc(NS(=O)(=O)c2ccc(N)cc2)nc1	59.0*	79.1	81.8	99.8	95.0	98.8	1.1
COC(=O)C1=C(NC(=O)COc2ccc3ccccc3c2)CCS1	41.5	88.9	92.6	97.9	101.5	105.2	-12.6
COc1ccc(NC(=O)COC(=O)Cc2ccsc2)c(OC)c1	-4.1	100.1	96.5	93.9	95.0	101.2	.
CCC(=O)N1CCc2cc(Br)cc(S(=O)(=O)N3CCCCC3CC)c21 (centres undefined)	5.0	97.9	104.0	96.4	105.1	92.7	.
CC1CN(C(=O)CCC(=O)NC2CCCCC2)c2ccccc2S1 (centres undefined)	27.8	101.1	102.7	108.1	103.9	102.8	.
CCOc1cc(/C=N/NC(N)=O)ccc1OCC(=O)Nc1ccc(C)c(C)c1	2.9	98.9	105.7	99.6	96.9	105.9	.
CC(C)CC(=O)Nc1ccc2c(c1)nc(CCN1CCCCC1)n2C	47.4	102.7	102.1	106.3	106.6	87.2	6.2
O=C(COC(=O)c1ccccc1Br)NCCc1ccc(F)cc1	1.4	80.9	94.4	87.3	92.7	88.3	.

High-throughput results from PubChem.
